Among all 360,000 compounds or so, about 1,100 (0.31%) were called active. Cut-off read from the data, not from the text of the source: active = activity change above about 30% (passing the limit was not always enough); inactive = the rest. For the sample, actives were picked, then their nearest neighbours and some compounds at random.
target: Hepatocyte nuclear factor 4-alpha (Homo sapiens) (UniProt P41235); assay: HNF4-alpha DNA association modulation – biochemical, fluorescence polarization, FITC-DNA, primary screen (AID 1224865); details: HNF4a-FITC DNA binding, 1 h, at 10 µM, hits give high values
Sequence (P41235 whole entry, looked up): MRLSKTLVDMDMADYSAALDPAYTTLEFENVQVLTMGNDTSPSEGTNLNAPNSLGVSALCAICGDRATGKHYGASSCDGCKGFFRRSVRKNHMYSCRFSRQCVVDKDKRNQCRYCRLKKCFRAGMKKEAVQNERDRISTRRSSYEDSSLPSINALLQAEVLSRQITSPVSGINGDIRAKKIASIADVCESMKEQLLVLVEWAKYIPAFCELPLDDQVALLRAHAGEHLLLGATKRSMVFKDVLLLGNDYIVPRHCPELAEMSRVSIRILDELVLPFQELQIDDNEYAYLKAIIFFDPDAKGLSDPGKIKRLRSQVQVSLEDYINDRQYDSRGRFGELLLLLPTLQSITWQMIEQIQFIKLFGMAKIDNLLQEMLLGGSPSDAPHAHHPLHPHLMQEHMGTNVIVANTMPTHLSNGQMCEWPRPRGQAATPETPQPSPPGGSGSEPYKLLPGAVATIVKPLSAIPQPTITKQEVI

Compound | activity change
Cc1cccc(NC(=O)c2ccc(S(=O)(=O)N(C)CC3CCCO3)cc2)c1C (centres undefined) | -0.21% (inactive)
O=C(/C=C/c1ccc([N+](=O)[O-])o1)NNC(=O)c1ccc(F)cc1 | 0.84% (inactive)
CCOC(=O)C1CCCN(C(=O)CSc2nnc3nc(C)cc(C)n23)C1 (centres undefined) | -2.41% (inactive)
C#CCOCCOCCOCCNc1nc(N2CCN(C(=O)[C@H](CO)n3cc([C@@H](N)C(C)C)nn3)CC2)nc(N2CCN(C(=O)[C@H](CCC(=O)O)n3cc([C@@H](N)[C@H](C)CC)nn3)CC2)n1 | -0.8% (inactive)
CCCNC(=O)c1cc(C2CCCCN2S(=O)(=O)c2cn(C)cn2)on1 (centres undefined) | -2.31% (inactive)
Cc1ccn2c(c1)nc(=O)c1cc(S(=O)(=O)N3CCC(C)CC3)ccc12 | 4.48% (inactive)
O=C(COC(=O)/C=C/c1cccc(Cl)c1)NCCc1ccccc1 | 1.96% (inactive)
CN(CC(=O)Nc1cccc(F)c1)C(=O)CC1CCCC1 | -0.01% (inactive)
CC(C)C[C@H](NC(=O)[C@@H]1O[C@H]1C(=O)O)C(=O)NCCCCN=C(N)N | 2.71% (inactive)
CSc1ccc(C#N)cc1NC(=O)c1ccc(Cl)cc1 | 2.01% (inactive)
COc1ccc(C2COC(=O)C2=N)c(NC(=O)c2ccccc2)c1 (centres undefined) | -5.12% (inactive)
Cn1cccc1/C=C1\SC(=S)N(NC(=O)c2ccc(Cl)cc2)C1=O | 74.6% (active)
CCOC(=O)[C@@H]1[C@H]2COc3cc(OC)ccc3[C@H]2N2C(=O)N(c3ccc(F)cc3)C(=O)[C@]12C | -1.52% (inactive)
N#Cc1ccc(C(=O)Nc2cccc3cccnc23)c(F)c1 | 43.6% (active)
CCOC(=O)/C(C#N)=C/c1ccc(N2CCCCC2)cc1 | 42.2% (active)
Cc1cccn2c(=O)c(/C=C3\SC(=S)N(CC(C)C)C3=O)c(NCCCOC(C)C)nc12 | 82.9% (active)
CCOC(OCC)c1ccc(/C=C\c2nccc(N)n2)cc1 | 2.56% (inactive)
COc1ccc(Nc2cc(Sc3ccc(OC)cc3)ncn2)cc1 | 7.05% (inactive)
CCN(/N=C/c1ccc(N(C)C)cc1)c1nc2ccccc2[nH]1 | -0.96% (inactive)
Cc1c(C=O)n(C)n(-c2ccccc2)c1=O | 1.77% (inactive)
Cc1ccc(CSCC(=O)N(C)CC(=O)Nc2cccc(F)c2)cc1 | -2.3% (inactive)
CCN1/C(=C\c2ccc3ccccc3[n+]2CC)Sc2cc(C)ccc21 | 81.5% (active)
O=C(Nc1ccccc1)c1ccccc1Br | -2.18% (inactive)
CCCCSCCCNC(=O)C1CCC(CNS(=O)(=O)c2ccc(NC(C)=O)cc2)CC1 (centres undefined) | 2.47% (inactive)
COc1ccc(-c2cc(C(F)(F)F)nc(S(C)(=O)=O)n2)cc1OC | -0.66% (inactive)
FC(F)Oc1ccc(NC(=S)NCc2ccco2)cc1Cl | 8.22% (inactive)
CCOc1ccc(-c2nc(C)sc2CC(=O)O)cc1 | 1.37% (inactive)

Compound | activity change
COc1cc(C=NC2CCCCC2)ccc1O | 1.88% (inactive)
Cc1nc(-c2ccccc2)cn2c1nc1ccccc12 | 43.5% (active)
O=C(CCN1C(=O)c2ccccc2C1=O)NNC(=O)c1ccc(Cl)cc1Cl | -1.42% (inactive)
CC(NC(=O)C(C)(C)C)C(c1cccs1)N1CCN(Cc2ccccc2)CC1 (centres undefined) | -1.5% (inactive)
CCCCc1nccn1CCn1ccnc1CCCC | -1.42% (inactive)
O=C(CCN1C(=O)C2CCCCC2C1=O)Nc1ccc(OC(F)F)cc1 (centres undefined) | 1.26% (inactive)
C/C(=N/Nc1nc(-c2ccccc2)c(CC(=O)O)s1)c1ccccc1 | 48.6% (active)
N#Cc1ccccc1NC(=O)COc1c(Br)cc(Br)c2cccnc12 | -0.16% (inactive)
O=C(COC(=O)c1ccc(F)c(S(=O)(=O)N2CCOCC2)c1)NCc1ccc2c(c1)OCO2 | 2.9% (inactive)
CC1=C(C(=O)Nc2cccc(C(=O)NCC(C)c3ccccc3)c2)SCCO1 (centres undefined) | -3.05% (inactive)
CC(C)(C)NC(=O)c1ccc(Cn2cc(C(F)(F)F)ccc2=O)cc1 | -4.39% (inactive)
Cc1cc(NC(=O)CSc2nccn2-c2ccc([N+](=O)[O-])cc2)no1 | 35.4% (active)
O=S(=O)(Cc1ccc(Cl)cc1Cl)c1ccc(Cl)cc1 | 1.8% (inactive)
COC(=O)CSc1ccc2nnc(CCNS(=O)(=O)c3ccc(C)cc3)n2n1 | -1.91% (inactive)
COc1ccc(C(C)=O)cc1COC(=O)Cn1cnc2ccccc2c1=O | 3.19% (inactive)
O=C(O)c1ccc(NN=CC2=C(N3CCOCC3)/C(=C/c3ccccc3)CC2)cc1 | 41.5% (active)
COc1cc(/C=C(\C#N)c2nc3ccccc3[nH]2)ccc1O | 50.5% (active)
CN(C)C(=O)CCC(=O)N1CCCCC1C(=O)Nc1ccc(Oc2ccccc2F)cc1 (centres undefined) | 1.87% (inactive)
CCc1ccc(CN2C(=O)c3ccccc3C2C(=O)NCC2CCCO2)cc1 (centres undefined) | 0.41% (inactive)
CCCCCCCNc1nc(Cl)nc(NCCO)n1 | 1.28% (inactive)
O=C(COC(=O)/C=C/c1ccc(S(=O)(=O)N2CCCCCC2)cc1)NCc1ccccc1Cl | -2.22% (inactive)
Fc1cccc(Cc2c(-c3ccc(Cl)cc3)nc3ccc(Cl)cn23)c1 | 6.82% (inactive)
O=C(COC(=O)c1cc(S(=O)(=O)N2CCOCC2)ccc1F)NC1CC1 | -0.17% (inactive)
CCc1ccc(C2C(C#N)=C(N)N(N(C)C)C3=C2C(=O)CCC3)s1 (centres undefined) | 0.21% (inactive)
COc1ccccc1CNC(=O)c1ccc(N(C)S(=O)(=O)c2ccc(C)cc2)cc1 | 0.49% (inactive)
COC(=O)[C@]1(C)N[C@H](c2ccc(-c3ccc(Cl)c(Cl)c3)cc2)[C@@H]2C(=O)N(C)C(=O)[C@@H]21 | -0.96% (inactive)
Cc1nc(SCC(=O)N2CC(=O)Nc3ccccc32)c2c(C)c(C)sc2n1 | -0.27% (inactive)
